In PubChem BioAssay (NCI):
Values joined by “and” are separate entries in the source; they are usually repeats but may differ in a detail not shown here. Equal values may be shown once. This is part of a sample that, as a whole, favours compounds with a hit. Of some 83,000 tested, about 20% had one in any assay.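 Testing used 96-well plates and a 48-hour single-concentration exposure. Example: -40 means 40% of the starting cells died.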 Active and inactive are the calls of the source. Rule for the calls: active = growth percent below 10; inactive = the rest.

What follows are compounds tested on K-562 leukemia (assay: NCI-60 one-dose screen, 48 h (100 = growth as untreated, 0 = no growth, -100 = all killed)). Details: 10 µM unless noted.
`ON=C1CCCCCCCC1` was tested, and the growth was 88.5% (inactive) and 108% (inactive).
For `CCOC(=O)N(O)c1ccc(/C=C/c2ccccc2)cc1`, the growth was 39.9% (inactive) and 40.3% (inactive).
With `O=S(=O)(O)c1ccc(N=Nc2ccc(N=Nc3cccc4ccccc34)c(S(=O)(=O)O)c2)cc1` the growth was 104% (inactive).
In the case of `COc1ccc(-c2nn3c(-c4cc(F)c(Cl)cc4Cl)nnc3s2)cc1`, the growth is reported as 16.1% (inactive).
`CCc1c2c(nc3ccc(OCc4ccc(B5OC(C)(C)C(C)(C)O5)cc4)cc13)-c1cc3c(c(=O)n1C2)COC(=O)[C@]3(O)CC` was tested, and the growth was 19.8% (inactive).
For `O=C(O)c1ccccc1Cc1ccc(F)c2ccccc12`, the growth was 103% (inactive) and 98.4% (inactive).
In the case of `CCCCC1COc2cccc3c2N1C=C/C3=C\C(=O)N(C)c1cccc(Cl)c1` (stereo unspecified), the growth is reported as 91% (inactive).
`COc1ccc(/C=C2\COc3ccc(O)c(O)c3C2=O)c(OC)c1OC` was tested, and the growth was 9.86% (active).
With `CC12OC(CC(O)C1O)n1c3ccccc3c3c4c(c5c6ccccc6n2c5c31)C(=O)N(CCN1CCOCC1)C4=O` (stereo unspecified) the growth was 7.56% (active).
With `COc1ccc(/C=N/C2=C(C#N)C(c3ccccc3)c3c(ccc4ccccc34)O2)cc1` (stereo unspecified) the growth was 8.18% (active).
With `COc1ccc(-c2cc3cnc4ccccc4c3oc2=O)cc1` the growth was 28.1% (inactive).
For `O=C(/C=C/c1ccc(F)cc1)Nc1ncc(Cc2ccc(F)cc2)s1`, the growth was 14% (inactive).
With `COc1cc(/C=C2\CCC/C(=C\c3cc(CN4CCCC4)c(O)c(OC)c3)C2=O)cc(CN2CCCC2)c1O` the growth was 11.1% (inactive).
For `CN(C)CCCn1c2c(c3ccc(N4CCNCC4)cc3c1=O)C(=O)c1ccccc1-2`, the growth was -28.5% (active).
For `C=CCOc1ccc(/C=C2\SC(=S)N(CCc3ccc(O)cc3)C2=O)cc1`, the growth was 62.1% (inactive).
`CCOC(=O)C1=C(C)N=C2SC=C(c3ccc(F)cc3)N2[C@H]1c1cn(-c2ccccc2)nc1-c1ccc(Cl)cc1` was tested, and the growth was 102% (inactive).
With `COc1ccc(/C=N/NC(=O)CN2CCN(c3cc4c(cc3F)c(=O)c(C(=O)O)cn4C3CC3)CC2)cc1O` the growth was 86.2% (inactive).
`COc1cccc(C2C(C#N)=C(N)Oc3cc(OCCCCCC[P+](c4ccccc4)(c4ccccc4)c4ccccc4)ccc32)c1` (stereo unspecified) was tested, and the growth was -21.2% (active).
`Cc1nn(-c2nc(-c3cc4ccccc4oc3=O)cs2)c(C)c1N=Nc1ccccc1` was tested, and the growth was 93% (inactive).
In the case of `Cn1cc2c(=O)nc3c(-c4nc5ccccc5[nH]4)n[nH]n3c2n1`, the growth is reported as 61.1% (inactive).
In the case of `O=C1c2cccc3cccc(c23)C(=O)N1N1C(=O)c2cccc3c(N4CCNCC4)ccc(c23)C1=O`, the growth is reported as -59.2% (active).
For `Cc1nc2sc(C(=O)Nc3cccc4ncccc34)c(N)c2cc1C(C)O` (stereo unspecified), the growth was 28.8% (inactive).
With `CCOC(=O)c1nc2c3ccccc3cnn2c1C(=O)c1ccc(OC)cc1` the growth was 96.9% (inactive).
In the case of `O=C1/C(=C/c2ccccc2[N+](=O)[O-])Cc2ccccc21`, the growth is reported as 10.5% (inactive) and 6.16% (active).
In the case of `COc1cc(/C=C2/C=C(c3ccc(C(C)(C)C)cc3)N(CCc3ccc(S(N)(=O)=O)cc3)C2=O)cc(OC)c1OC`, the growth is reported as 24.5% (inactive).
With `COC(=O)N/N=C/c1c[n+]([O-])c2ccccc2[n+]1[O-]` the growth was 103% (inactive).
With `Cc1nc(-n2[nH]c(=O)ccc2=O)sc1N=Nc1ccccc1` the growth was 101% (inactive).
For `CC1(Cc2ccccc2)CC2=C(C(=O)O1)C(c1ccccc1)NC(=O)N2` (stereo unspecified), the growth was 78.4% (inactive).
`Cc1ccc(/C=C/c2c(C(=O)/C=C/c3ccccc3)c(C)nc3ccccc23)cc1` was tested, and the growth was 8.62% (active).
With `CC1=C2[C@@H](CC1)[C@]1(C)O[C@@](C3CC3)(C[C@H]1OC(=O)CO)[C@H]2OC(=O)/C=C/c1ccccc1` the growth was 79.4% (inactive).
`COc1ccc(S(=O)(=O)Nc2cc(Sc3cccc4cccnc34)c(O)c3ccccc23)cc1` was tested, and the growth was -7.46% (active).
With `CCN(CC)CCCN1C(=O)c2c(c(C)c3c(oc4cc(OC)ccc43)c2C)C1=O` the growth was -31.5% (active).
`CN1Cn2c(ccc2C(F)(F)F)C(=O)CS1(=O)=O` was tested, and the growth was 110% (inactive).
With `O=c1cc(N/N=C/c2ccc(F)cc2)c2cc(Cl)ccc2[nH]1` the growth was 2.38% (active).
`Cc1cccc(-c2nnc(SCC(=O)Nc3ncc(Cc4ccccc4)s3)n2N2C(=O)CSC2=S)c1` was tested, and the growth was 77.6% (inactive).
With `COc1ccc(/C(C)=C(\c2ccc(OCCN3CCCCCC3)cc2)c2ccc(OC(=O)C3CCCCC3)cc2)cc1` the growth was -23.5% (active).
For `COc1ccc2c(c1)c(C(=O)c1nc(-c3cn(C)c4ccccc34)no1)cn2C`, the growth was 72% (inactive).
For `CCOC(=O)c1nnn(Cc2cc(=O)oc3c2ccc2ccccc23)c1C`, the growth was 104% (inactive).

What follows are compounds tested on MALME-3M melanoma in the same assay as above. Details: 10 µM unless noted.
With `ON=C1CCCCCCCC1` the growth was 100% (inactive) and 98.6% (inactive).
In the case of `CCOC(=O)N(O)c1ccc(/C=C/c2ccccc2)cc1`, the growth is reported as 96.6% (inactive) and 117% (inactive).
For `O=S(=O)(O)c1ccc(N=Nc2ccc(N=Nc3cccc4ccccc34)c(S(=O)(=O)O)c2)cc1`, the growth was 107% (inactive).
`COc1ccc(-c2nn3c(-c4cc(F)c(Cl)cc4Cl)nnc3s2)cc1` was tested, and the growth was 41.4% (inactive).
`CCc1c2c(nc3ccc(OCc4ccc(B5OC(C)(C)C(C)(C)O5)cc4)cc13)-c1cc3c(c(=O)n1C2)COC(=O)[C@]3(O)CC` was tested, and the growth was -6.1% (active).
With `O=C(O)c1ccccc1Cc1ccc(F)c2ccccc12` the growth was 102% (inactive) and 117% (inactive).
`CCCCC1COc2cccc3c2N1C=C/C3=C\C(=O)N(C)c1cccc(Cl)c1` (stereo unspecified) was tested, and the growth was 107% (inactive).
In the case of `COc1ccc(/C=C2\COc3ccc(O)c(O)c3C2=O)c(OC)c1OC`, the growth is reported as 24.2% (inactive).
For `CC12OC(CC(O)C1O)n1c3ccccc3c3c4c(c5c6ccccc6n2c5c31)C(=O)N(CCN1CCOCC1)C4=O` (stereo unspecified), the growth was -18% (active).
In the case of `COc1ccc(/C=N/C2=C(C#N)C(c3ccccc3)c3c(ccc4ccccc34)O2)cc1` (stereo unspecified), the growth is reported as 47.5% (inactive).
`COc1ccc(-c2cc3cnc4ccccc4c3oc2=O)cc1` was tested, and the growth was 97% (inactive).
With `O=C(/C=C/c1ccc(F)cc1)Nc1ncc(Cc2ccc(F)cc2)s1` the growth was 41.5% (inactive).
With `COc1cc(/C=C2\CCC/C(=C\c3cc(CN4CCCC4)c(O)c(OC)c3)C2=O)cc(CN2CCCC2)c1O` the growth was 81.6% (inactive).
For `CN(C)CCCn1c2c(c3ccc(N4CCNCC4)cc3c1=O)C(=O)c1ccccc1-2`, the growth was 21% (inactive).
For `C=CCOc1ccc(/C=C2\SC(=S)N(CCc3ccc(O)cc3)C2=O)cc1`, the growth was 101% (inactive).
For `CCOC(=O)C1=C(C)N=C2SC=C(c3ccc(F)cc3)N2[C@H]1c1cn(-c2ccccc2)nc1-c1ccc(Cl)cc1`, the growth was 100% (inactive).
For `COc1ccc(/C=N/NC(=O)CN2CCN(c3cc4c(cc3F)c(=O)c(C(=O)O)cn4C3CC3)CC2)cc1O`, the growth was 109% (inactive).
In the case of `COc1cccc(C2C(C#N)=C(N)Oc3cc(OCCCCCC[P+](c4ccccc4)(c4ccccc4)c4ccccc4)ccc32)c1` (stereo unspecified), the growth is reported as -73.3% (active).
`Cc1nn(-c2nc(-c3cc4ccccc4oc3=O)cs2)c(C)c1N=Nc1ccccc1` was tested, and the growth was 96.5% (inactive).
`Cn1cc2c(=O)nc3c(-c4nc5ccccc5[nH]4)n[nH]n3c2n1` was tested, and the growth was 74.1% (inactive).
`O=C1c2cccc3cccc(c23)C(=O)N1N1C(=O)c2cccc3c(N4CCNCC4)ccc(c23)C1=O` was tested, and the growth was 88.9% (inactive).
For `Cc1nc2sc(C(=O)Nc3cccc4ncccc34)c(N)c2cc1C(C)O` (stereo unspecified), the growth was 74.5% (inactive).
In the case of `CCOC(=O)c1nc2c3ccccc3cnn2c1C(=O)c1ccc(OC)cc1`, the growth is reported as 102% (inactive).
With `O=C1/C(=C/c2ccccc2[N+](=O)[O-])Cc2ccccc21` the growth was 23.7% (inactive) and 60.2% (inactive).
With `COc1cc(/C=C2/C=C(c3ccc(C(C)(C)C)cc3)N(CCc3ccc(S(N)(=O)=O)cc3)C2=O)cc(OC)c1OC` the growth was 68.4% (inactive).
For `COC(=O)N/N=C/c1c[n+]([O-])c2ccccc2[n+]1[O-]`, the growth was 108% (inactive).
For `Cc1nc(-n2[nH]c(=O)ccc2=O)sc1N=Nc1ccccc1`, the growth was 102% (inactive).
For `CC1(Cc2ccccc2)CC2=C(C(=O)O1)C(c1ccccc1)NC(=O)N2` (stereo unspecified), the growth was 104% (inactive).
With `Cc1ccc(/C=C/c2c(C(=O)/C=C/c3ccccc3)c(C)nc3ccccc23)cc1` the growth was -1.88% (active).
`CC1=C2[C@@H](CC1)[C@]1(C)O[C@@](C3CC3)(C[C@H]1OC(=O)CO)[C@H]2OC(=O)/C=C/c1ccccc1` was tested, and the growth was 90.9% (inactive).
`COc1ccc(S(=O)(=O)Nc2cc(Sc3cccc4cccnc34)c(O)c3ccccc23)cc1` was tested, and the growth was 6.25% (active).
In the case of `CCN(CC)CCCN1C(=O)c2c(c(C)c3c(oc4cc(OC)ccc43)c2C)C1=O`, the growth is reported as 85.3% (inactive).
In the case of `CN1Cn2c(ccc2C(F)(F)F)C(=O)CS1(=O)=O`, the growth is reported as 90.2% (inactive).
`O=c1cc(N/N=C/c2ccc(F)cc2)c2cc(Cl)ccc2[nH]1` was tested, and the growth was 98.4% (inactive).
`Cc1cccc(-c2nnc(SCC(=O)Nc3ncc(Cc4ccccc4)s3)n2N2C(=O)CSC2=S)c1` was tested, and the growth was 20.6% (inactive).
In the case of `COc1ccc(/C(C)=C(\c2ccc(OCCN3CCCCCC3)cc2)c2ccc(OC(=O)C3CCCCC3)cc2)cc1`, the growth is reported as -81.2% (active).
`COc1ccc2c(c1)c(C(=O)c1nc(-c3cn(C)c4ccccc34)no1)cn2C` was tested, and the growth was 83.4% (inactive).
`CCOC(=O)c1nnn(Cc2cc(=O)oc3c2ccc2ccccc23)c1C` was tested, and the growth was 98.5% (inactive).
